# Measurements published in PubChem BioAssay (EPA / NIEHS).
# Calls of active or inactive are those of the source. How the source made its calls: active means hit-call score of the fitted dose curve at least 0.9, where 1 is the maximum; inconclusive means response in the unintended direction; inactive means score below 0.9.
# Experiment: Tanguay_ZF_120hpf_MORT_legacy: (Legacy) Oregon State University Tanguay Lab 120 Hour Post-fertilization zebrafish Assay for Mortality (AID 2283633)
# In short: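 5D WT zebrafish, chorion removed 4 hpf; 1 embryo/well from 6 hpf; static exposure to 120 hpf, 28C, dark, sealed. Final DMSO 0.64%. Readout: binary mortality, brightfield, 24 + 120 hpf; DMSO as negative control.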
row,SMILES,outcome
1,Cc1cc2c3c(c1)C(c1ccccc1)=N[C@@H](NC(=O)c1ccncc1)C(=O)N3CC2,inactive
2,CCOP(=S)(OCC)SCSC(C)(C)C,inactive
3,Cc1ccccc1O,inactive
4,CCSC(=O)N(CC)C1CCCCC1,inactive
5,CC1=C2C[C@H]3[C@@H](CC=C4C[C@@H](O)CC[C@@]43C)[C@@H]2CC[C@]12O[C@@H]1C[C@H](C)CN[C@H]1[C@H]2C,inactive
6,CCCN(CCC)N=O,inactive
7,CCC(=O)O[C@H]1CC[C@H]2[C@@H]3CCC4=CC(=O)CC[C@]4(C)[C@H]3CC[C@]12C,inactive
8,O=C(O)C(F)(F)C(F)(F)C(F)(F)C(F)(F)C(F)(F)F,inactive
9,CCNc1nc(NC(C)C)nc(SC)n1,inactive
10,CCC(C)(CC)c1cc(NC(=O)c2c(OC)cccc2OC)on1,inactive
11,Oc1ccc(Cl)cc1Cl,inactive
12,O=S(=O)(O)C(F)(F)C(F)(F)C(F)(F)C(F)(F)F,inactive
13,COc1ccc(O)c(C(C)(C)C)c1,inactive
14,c1ccc(-c2ccccc2)cc1,inactive
15,CN(C)c1nc(=O)n(C2CCCCC2)c(=O)n1C,inactive
16,Cc1cc(O)ccc1Cl,inactive
17,C1CC2OC2CC1C1CO1 (configuration not stated),inactive
18,O=C(NC(=O)c1cc(F)c(F)cc1Cl)Nc1cc(F)ccc1N1CCC(C(=O)O)CC1,inactive
19,Nn1cnnc1,inactive
20,O=C(O)C(F)(F)C(F)(F)C(F)(F)C(F)(F)C(F)(F)C(F)(F)C(F)(F)C(F)(F)C(F)(F)F,inactive
21,CCCCCCCCOC(=O)c1ccccc1C(=O)OCCCCCCCC,inactive
22,Clc1ccc(C(Cl)(Cl)Cl)cc1,inactive
